Results published in the supplement of paper PMC12494721.
Counter-ions that a name gives are not always drawn.

tested on: Ruminococcus gnavus DSM 108212; assay: fold change of 2-Phenylethylamine concentration vs plate DMSO controls (fold change (ratio)); higher = more amine produced, active = hit call of the paper (significant change in both replicates, either direction); settings: incubation time: 27 h, anaerobic, 37 °C;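 for the amine columns active = adjusted P below 0.05 in both replicates with a change the same way and a mean fold change under 0.8 or over 1.25; inactive = the rest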
Outline: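 In 80 µL wells, cultures of four gut bacterial strains in mGAM started at OD 0.1 before a 1:1 dilution and grew anaerobically at 37 °C for 27 h. Compounds were added to 20 µM final, except sweeteners at 50 µM final. After extraction of whole cultures with cold acetonitrile/methanol plus 0.1% formic acid and centrifugation, amines were measured by LC–triple-quadrupole MS in dynamic MRM mode against external calibration curves, with within-batch drift correction. Values give fold change over DMSO controls on the same plate, averaged across 2 biological replicates.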

Fold change of 2-Phenylethylamine concentration, active:
C[C@@H](O)[C@H]1C(=O)N2C(C(=O)O)=C(S[C@@H]3CN[C@H](C(=O)N(C)C)C3)[C@H](C)[C@H]12 [Meropenem] (20 µM) 0.0459
Nc1ccn([C@@H]2O[C@H](CO)[C@@H](O)[C@@H]2O)c(=O)n1 [Cytarabine] (20 µM) 0.69
CCOC(=O)OC(C)OC(=O)[C@@H]1N2C(=O)[C@@H](NC(=O)[C@H](N)c3ccccc3)[C@H]2SC1(C)C (some centres undefined) [Bacampicillin hydrochloride] (20 µM) 0.0374
CN[C@H](CC(C)C)C(=O)N[C@H]1C(=O)N[C@@H](CC(N)=O)C(=O)N[C@H]2C(=O)N[C@H]3C(=O)N[C@H](C(=O)N[C@H](C(=O)O)c4cc(O)cc(O)c4-c4cc3ccc4O)[C@H](O)c3ccc(c(Cl)c3)Oc3cc2cc(c3O[C@@H]2O[C@H](CO)[C@@H](O)[C@H](O)[C@H]2O[C@H]2C[C@](C)(N)[C@H](O)[C@H](C)O2)Oc2ccc(cc2Cl)[C@H]1O [Vancomycin hydrochloride] (20 µM) 0.0538

Fold change of 2-Phenylethylamine concentration, inactive:
CCCN(CCC)C(=O)C(CCC(=O)O)NC(=O)c1ccccc1 (centres undefined) [Proglumide] (20 µM) 1.11
CN1CCC(=C2c3ccccc3CC(=O)c3sccc32)CC1 [Ketotifen fumarate] (20 µM) 0.968
Cc1ccc(-c2ncc(Cl)cc2-c2ccc(S(C)(=O)=O)cc2)cn1 [Etoricoxib] (20 µM) 1.19
CC(C)(C)c1ccc(C(O)CCCN2CCC(C(O)(c3ccccc3)c3ccccc3)CC2)cc1 (centres undefined) [Terfenadine] (20 µM) 0.815
CC(NN)c1ccccc1 (centres undefined) [Mebanazine] (20 µM) 0.916
OCCN1CCN(CC/C=C2/c3ccccc3Sc3ccc(C(F)(F)F)cc32)CC1 [Flupentixol dihydrochloride cis-(Z)] (20 µM) 1.06
C#CCN(C)CCCOc1ccc(Cl)cc1Cl [Clorgyline hydrochloride] (20 µM) 0.974
CN(C)C(=O)C(CCN1CCC(O)(c2ccc(Cl)cc2)CC1)(c1ccccc1)c1ccccc1 [Loperamide hydrochloride] (20 µM) 0.915
CC[N+](CC)(CC(=O)Nc1c(C)cccc1C)Cc1ccccc1 [Denatonium benzoate] (20 µM) 0.945
COc1cc(C)c(/C=C/C(C)=C/C=C/C(C)=C/C(=O)O)c(C)c1C [Acitretin] (20 µM) 0.99
COc1ccc2cc([C@H](C)C(=O)O)ccc2c1 [(S)-Naproxen] (20 µM) 0.899
COC(=O)Nc1nc2cc(C(=O)c3ccc(F)cc3)ccc2[nH]1 [Flubendazol] (20 µM) 0.919
O=C(O)COc1nn(Cc2ccccc2)c2ccccc12 [Bendazac] (20 µM) 0.993
O=C(O)Cc1ccc(-c2ccccc2)cc1 [Felbinac] (20 µM) 1.01
CCOc1ccc2c(c1)C(C)=CC(C)(C)N2 [Ethoxyquin] (20 µM) 0.807
CN1CC2c3ccccc3Oc3ccc(Cl)cc3C2C1 (centres undefined) [Asenapine maleate] (20 µM) 0.917
CCCOc1ccccc1-c1nc2[nH]nnc2c(=O)[nH]1 [Zaprinast] (20 µM) 1.06
CCCCC(O)c1ccccc1 (centres undefined) [Fenipentol] (20 µM) 1.04
N#Cc1ccc(Oc2ccc3c(c2)COB3O)cc1 [Crisaborole] (20 µM) 0.799
COc1ccc([C@@H]2Sc3ccccc3N(CCN(C)C)C(=O)[C@@H]2OC(C)=O)cc1 [Diltiazem hydrochloride] (20 µM) 0.971
